# Measurements as given in the supplement of paper PMC4466140.
# B1: unnamed (peptide)
# chain: NFFRKKLGIPRKLKR
# B2: unnamed (peptide)
# chain: KRRAPPPVPKKPSSR
# Key:
# Test in all cases: SPOT peptide array binding signal intensity (averaged, normalized) (arbitrary units (background-subtracted, floor 0; scale differs between SH3 domains)); higher = stronger binding of the SH3 domain to the peptide
# AgAbp1 = target: AgAbp1
# Summary of the method: (§1)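 Peptides were synthetic 15-mers on cellulose membranes, with every cysteine replaced by serine. They were incubated overnight at 4°C with GST-SH3 domains from four yeast species at 10 μg/ml in TBS-based blocking buffer. Binding signal, the replicate-averaged normalized and background-subtracted spot intensity, is in arbitrary units that differ between domains.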
# AgBbc1 = target: AgBbc1
# Summary of the method: as §1
# AgBem1-D1 = target: AgBem1-D1
# Summary of the method: as §1
# AgBzz1-D1 = target: AgBzz1-D1
# Summary of the method: as §1
# AgBzz1-D2 = target: AgBzz1-D2
# Summary of the method: as §1
# AgCyk3 = target: AgCyk3
# Summary of the method: as §1
# AgFus1 = target: AgFus1
# Summary of the method: as §1
# AgHof1 = target: AgHof1
# Summary of the method: as §1
# AgHse1 = target: AgHse1
# Summary of the method: as §1
# AgLsb1 = target: AgLsb1
# Summary of the method: as §1
# AgLsb4 = target: AgLsb4
# Summary of the method: as §1
# AgMyo5 = target: AgMyo5
# Summary of the method: as §1
# AgNbp2 = target: AgNbp2
# Summary of the method: as §1
# AgRvs167 = target: AgRvs167
# Summary of the method: as §1
# AgSho1 = target: AgSho1
# Summary of the method: as §1
# AgSla1-D1-D2 = target: AgSla1-D1-D2
# Summary of the method: as §1
# AgSla1-D3 = target: AgSla1-D3
# Summary of the method: as §1
# CaAbp1-D1 = target: CaAbp1-D1
# Summary of the method: as §1
# CaAbp1-D2 = target: CaAbp1-D2
# Summary of the method: as §1
# CaBbc1 = target: CaBbc1
# Summary of the method: as §1
# CaBem1-D1 = target: CaBem1-D1
# Summary of the method: as §1
# CaBzz1-D1 = target: CaBzz1-D1
# Summary of the method: as §1
# CaBzz1-D2 = target: CaBzz1-D2
# Summary of the method: as §1
# CaCyk3 = target: CaCyk3
# Summary of the method: as §1
# CaFus1 = target: CaFus1
# Summary of the method: as §1
# CaHof1 = target: CaHof1
# Summary of the method: as §1
# CaHse1 = target: CaHse1
# Summary of the method: as §1
# CaLsb1 = target: CaLsb1
# Summary of the method: as §1
# CaLsb4 = target: CaLsb4
# Summary of the method: as §1
# CaMyo5 = target: CaMyo5
# Summary of the method: as §1
# CaNbp2 = target: CaNbp2
# Summary of the method: as §1
# CaRvs167 = target: CaRvs167
# Summary of the method: as §1
# CaRvs167-3 = target: CaRvs167-3
# Summary of the method: as §1
# CaSho1 = target: CaSho1
# Summary of the method: as §1
# CaSla1-D1-D2 = target: CaSla1-D1-D2
# Summary of the method: as §1
# CaSla1-D3 = target: CaSla1-D3
# Summary of the method: as §1
# ScAbp1 = target: ScAbp1
# Summary of the method: as §1
# ScBbc1 = target: ScBbc1
# Summary of the method: as §1
# ScBem1-D1 = target: ScBem1-D1
# Summary of the method: as §1
# ScBzz1-D1 = target: ScBzz1-D1
# Summary of the method: as §1
# ScBzz1-D2 = target: ScBzz1-D2
# Summary of the method: as §1
# ScCyk3 = target: ScCyk3
# Summary of the method: as §1
# ScFus1 = target: ScFus1
# Summary of the method: as §1
# ScHof1 = target: ScHof1
# Summary of the method: as §1
# ScHse1 = target: ScHse1
# Summary of the method: as §1
# ScLsb1 = target: ScLsb1
# Summary of the method: as §1
# ScLsb2 = target: ScLsb2
# Summary of the method: as §1
# ScLsb3 = target: ScLsb3
# Summary of the method: as §1
# ScLsb4 = target: ScLsb4
# Summary of the method: as §1
# ScMyo3 = target: ScMyo3
# Summary of the method: as §1
# ScMyo5 = target: ScMyo5
# Summary of the method: as §1
# ScNbp2 = target: ScNbp2
# Summary of the method: as §1
# ScPex13 = target: ScPex13
# Summary of the method: as §1
# ScRvs167 = target: ScRvs167
# Summary of the method: as §1
# ScSho1 = target: ScSho1
# Summary of the method: as §1
# ScSla1-D1-D2 = target: ScSla1-D1-D2
# Summary of the method: as §1
# ScSla1-D3 = target: ScSla1-D3
# Summary of the method: as §1
# SpAbp1-D1 = target: SpAbp1-D1
# Summary of the method: as §1
# SpBbc1 = target: SpBbc1
# Summary of the method: as §1
# SpBzz1-D1 = target: SpBzz1-D1
# Summary of the method: as §1
# SpBzz1-D2 = target: SpBzz1-D2
# Summary of the method: as §1
# SpCyk3 = target: SpCyk3
# Summary of the method: as §1
# SpHof1 = target: SpHof1
# Summary of the method: as §1
# SpHof1-2 = target: SpHof1-2
# Summary of the method: as §1
# SpHof1-3 = target: SpHof1-3
# Summary of the method: as §1
# SpHse1 = target: SpHse1
# Summary of the method: as §1
# SpLsb1 = target: SpLsb1
# Summary of the method: as §1
# SpLsb4 = target: SpLsb4
# Summary of the method: as §1
# SpMyo1 = target: SpMyo1
# Summary of the method: as §1
# SpNbp2 = target: SpNbp2
# Summary of the method: as §1
# SpPex13 = target: SpPex13
# Summary of the method: as §1
# SpRvs167 = target: SpRvs167
# Summary of the method: as §1
# SpSla1-D1-D2 = target: SpSla1-D1-D2
# Summary of the method: as §1
# SpSla1-D3 = target: SpSla1-D3
# Summary of the method: as §1
binder,measurement,setting,value
B1,SPOT peptide array binding signal intensity,AgAbp1,227
same,SPOT peptide array binding signal intensity,AgBbc1,12
same,SPOT peptide array binding signal intensity,AgBem1-D1,94
same,SPOT peptide array binding signal intensity,AgBzz1-D1,20
same,SPOT peptide array binding signal intensity,AgBzz1-D2,45
same,SPOT peptide array binding signal intensity,AgCyk3,1.5
same,SPOT peptide array binding signal intensity,AgFus1,142
same,SPOT peptide array binding signal intensity,AgHof1,13.2
same,SPOT peptide array binding signal intensity,AgHse1,1980
same,SPOT peptide array binding signal intensity,AgLsb1,3.5
same,SPOT peptide array binding signal intensity,AgLsb4,99
same,SPOT peptide array binding signal intensity,AgMyo5,2
same,SPOT peptide array binding signal intensity,AgNbp2,44
same,SPOT peptide array binding signal intensity,AgRvs167,5.33
same,SPOT peptide array binding signal intensity,AgSho1,73
same,SPOT peptide array binding signal intensity,AgSla1-D1-D2,368
same,SPOT peptide array binding signal intensity,AgSla1-D3,1.5
same,SPOT peptide array binding signal intensity,CaAbp1-D1,1000
same,SPOT peptide array binding signal intensity,CaAbp1-D2,1180
same,SPOT peptide array binding signal intensity,CaBbc1,31.5
same,SPOT peptide array binding signal intensity,CaBem1-D1,4
same,SPOT peptide array binding signal intensity,CaBzz1-D1,47.5
same,SPOT peptide array binding signal intensity,CaBzz1-D2,26
same,SPOT peptide array binding signal intensity,CaCyk3,≤ 0
same,SPOT peptide array binding signal intensity,CaFus1,729
same,SPOT peptide array binding signal intensity,CaHof1,0.5
same,SPOT peptide array binding signal intensity,CaHse1,37.2
same,SPOT peptide array binding signal intensity,CaLsb1,1
same,SPOT peptide array binding signal intensity,CaLsb4,≤ 0
same,SPOT peptide array binding signal intensity,CaMyo5,0.75
B2,SPOT peptide array binding signal intensity,AgAbp1,5310
same,SPOT peptide array binding signal intensity,AgBbc1,1320
same,SPOT peptide array binding signal intensity,AgBem1-D1,274
same,SPOT peptide array binding signal intensity,AgBzz1-D1,2790
same,SPOT peptide array binding signal intensity,AgBzz1-D2,1090
same,SPOT peptide array binding signal intensity,AgCyk3,4
same,SPOT peptide array binding signal intensity,AgFus1,42.5
same,SPOT peptide array binding signal intensity,AgHof1,358
same,SPOT peptide array binding signal intensity,AgHse1,332
same,SPOT peptide array binding signal intensity,AgLsb1,650
same,SPOT peptide array binding signal intensity,AgLsb4,374
same,SPOT peptide array binding signal intensity,AgMyo5,37
same,SPOT peptide array binding signal intensity,AgNbp2,6190
same,SPOT peptide array binding signal intensity,AgRvs167,106
same,SPOT peptide array binding signal intensity,AgSho1,886
same,SPOT peptide array binding signal intensity,AgSla1-D1-D2,107
same,SPOT peptide array binding signal intensity,AgSla1-D3,1230
same,SPOT peptide array binding signal intensity,CaAbp1-D1,5770
same,SPOT peptide array binding signal intensity,CaAbp1-D2,7000
same,SPOT peptide array binding signal intensity,CaBbc1,2030
same,SPOT peptide array binding signal intensity,CaBem1-D1,95
same,SPOT peptide array binding signal intensity,CaBzz1-D1,7240
same,SPOT peptide array binding signal intensity,CaBzz1-D2,4490
same,SPOT peptide array binding signal intensity,CaCyk3,458
same,SPOT peptide array binding signal intensity,CaFus1,308
same,SPOT peptide array binding signal intensity,CaHof1,0.75
same,SPOT peptide array binding signal intensity,CaHse1,1600
same,SPOT peptide array binding signal intensity,CaLsb1,≤ 0
same,SPOT peptide array binding signal intensity,CaLsb4,2400
same,SPOT peptide array binding signal intensity,CaMyo5,4.75
same,SPOT peptide array binding signal intensity,CaNbp2,2600
same,SPOT peptide array binding signal intensity,CaRvs167,130
same,SPOT peptide array binding signal intensity,CaRvs167-3,21.8
same,SPOT peptide array binding signal intensity,CaSho1,269
same,SPOT peptide array binding signal intensity,CaSla1-D1-D2,3450
same,SPOT peptide array binding signal intensity,CaSla1-D3,1040
same,SPOT peptide array binding signal intensity,ScAbp1,3030
same,SPOT peptide array binding signal intensity,ScBbc1,669
same,SPOT peptide array binding signal intensity,ScBem1-D1,29
same,SPOT peptide array binding signal intensity,ScBzz1-D1,2330
same,SPOT peptide array binding signal intensity,ScBzz1-D2,82.5
same,SPOT peptide array binding signal intensity,ScCyk3,13
same,SPOT peptide array binding signal intensity,ScFus1,45.5
same,SPOT peptide array binding signal intensity,ScHof1,0.5
same,SPOT peptide array binding signal intensity,ScHse1,448
same,SPOT peptide array binding signal intensity,ScLsb1,517
same,SPOT peptide array binding signal intensity,ScLsb2,684
same,SPOT peptide array binding signal intensity,ScLsb3,4730
same,SPOT peptide array binding signal intensity,ScLsb4,105
same,SPOT peptide array binding signal intensity,ScMyo3,439
same,SPOT peptide array binding signal intensity,ScMyo5,380
same,SPOT peptide array binding signal intensity,ScNbp2,6200
same,SPOT peptide array binding signal intensity,ScPex13,512
same,SPOT peptide array binding signal intensity,ScRvs167,1260
same,SPOT peptide array binding signal intensity,ScSho1,3480
same,SPOT peptide array binding signal intensity,ScSla1-D1-D2,4950
same,SPOT peptide array binding signal intensity,ScSla1-D3,1400
same,SPOT peptide array binding signal intensity,SpAbp1-D1,6350
same,SPOT peptide array binding signal intensity,SpBbc1,192
same,SPOT peptide array binding signal intensity,SpBzz1-D1,1370
same,SPOT peptide array binding signal intensity,SpBzz1-D2,1470
same,SPOT peptide array binding signal intensity,SpCyk3,2.5
same,SPOT peptide array binding signal intensity,SpHof1,218
same,SPOT peptide array binding signal intensity,SpHof1-2,37.8
same,SPOT peptide array binding signal intensity,SpHof1-3,591
same,SPOT peptide array binding signal intensity,SpHse1,179
same,SPOT peptide array binding signal intensity,SpLsb1,1780
same,SPOT peptide array binding signal intensity,SpLsb4,2060
same,SPOT peptide array binding signal intensity,SpMyo1,416
same,SPOT peptide array binding signal intensity,SpNbp2,188
same,SPOT peptide array binding signal intensity,SpPex13,22
same,SPOT peptide array binding signal intensity,SpRvs167,1820
same,SPOT peptide array binding signal intensity,SpSla1-D1-D2,1660
same,SPOT peptide array binding signal intensity,SpSla1-D3,1.5
